We go through 19 compounds from PubChem BioAssay (EPA / NIEHS).

Read-out in test [1]: Thyroid Hormone Responsive (THRSP), THRSP (gene 7069)
Kind of test: LTEA_HepaRG_THRSP: Life Technologies and Expression Analysis (LTEA) Assay for Thyroid Hormone Responsive (THRSP) using HepaRG (AID 2283536). The note with it: mRNA level, 48 h; actives raise or lower the signal. In short, it runs like this:
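Differentiated human HepaRG cells were exposed in duplicate for 48 h in serum-free induction medium to eight concentrations (top 100 uM, half-log steps, 0.5% DMSO). Expression was quantified by TaqMan qRT-PCR, normalized to ACTB, GAPDH and POLR2A, with bidirectional fitting against DMSO.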

Read-out in test [2]: Cellular tumor antigen p53 (Homo sapiens) (UniProt P04637)
Kind of test: LTEA_HepaRG_TP53: Life Technologies and Expression Analysis (LTEA) Assay for Tumor Protein P53 (TP53) using HepaRG (AID 2283537). Particulars: mRNA level, 48 h; actives raise or lower the signal. In a few lines:
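Differentiated HepaRG cells in serum-free induction medium exposed 48 h in duplicate to 8 half-log concentrations, top 100 uM, 0.5% DMSO. TP53 mRNA by TaqMan qRT-PCR (Fluidigm), normalized to ACTB, GAPDH, POLR2A; fitted bidirectionally versus DMSO.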

Read-out in test [3]: UDP glucuronosyltransferase (UGT1A1), UGT1A1 (gene 54658)
The test can be described thus: LTEA_HepaRG_UGT1A1: Life Technologies and Expression Analysis (LTEA) Assay for UDP glucuronosyltransferase (UGT1A1) using HepaRG (AID 2283538). The note with it: mRNA level, 48 h; actives raise or lower the signal. In a few lines: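 Human liver HepaRG cultures receive test chemical for 48 h, up to 100 uM in 0.5% DMSO, with phenobarbital induction controls. UGT1A1 mRNA is measured by qRT-PCR and normalized to ACTB, GAPDH and POLR2A.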

Read-out in test [4]: UDP glucuronosyltransferase (UGT1A6), UGT1A6 (gene 54578)
Kind of test: LTEA_HepaRG_UGT1A6: Life Technologies and Expression Analysis (LTEA) Assay for UDP glucuronosyltransferase (UGT1A6) using HepaRG (AID 2283539). Particulars: mRNA level, 48 h; actives raise or lower the signal. In short, it runs like this: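 Expression was quantified by TaqMan qRT-PCR on Fluidigm arrays with ACTB/GAPDH/POLR2A normalization and bidirectional fitting against 0.5% DMSO. HepaRG cells (~100,000/well) were treated in duplicate for 48 h at eight half-log concentrations up to 100 uM in serum-free induction medium.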

Read-out in test [5]: X-box binding protein 1 (XBP1), XBP1 (gene 7494)
Kind of test: LTEA_HepaRG_XBP1: Life Technologies and Expression Analysis (LTEA) Assay for X-box binding protein 1 (XBP1) using HepaRG (AID 2283540). The note with it: mRNA level, 48 h; actives raise or lower the signal. In a few lines: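 XBP1 transcript by qRT-PCR (housekeeping-normalized: ACTB, GAPDH, POLR2A) after 48 h chemical treatment of HepaRG cells, 8-point half-log series topping at 100 uM, vehicle 0.5% DMSO. Gain and loss of signal fitted relative to DMSO.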

A short description of test [6]: LTEA_HepaRG_LDH_cytotoxicity: Cytotoxicity Assessment in the Life Technologies and Expression Analysis (LTEA) Assay (AID 2283563; active = hit-call score of the fitted dose curve at least 0.9, where 1 is the maximum). In a few lines: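 LDH release into culture medium read after 48 h chemical treatment of HepaRG cells. Duplicate wells, eight-point half-log series topping at 100 uM, 0.5% DMSO vehicle and baseline.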
Test [7] can be described thus: ATG_XTT_Cytotoxicity: Cytotoxicity Assessment in the Attagene TRANS-FACTORIAL HepG2 Assay (AID 2283584; active = hit-call score of the fitted dose curve at least 0.9, where 1 is the maximum). In short, it runs like this: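 Viability endpoint from XTT after 24 h chemical exposure of reporter-transfected human HepG2 liver cells; signal loss fitted relative to DMSO negative control.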
The nature of test [8]: TOX21_p53_BLA_p2_viability: Viability Assessment in the Tox21 HCT-116 p53 Agonism Beta-lactamase Assay, Phase 2 (AID 2283591; active = hit-call score of the fitted dose curve at least 0.9, where 1 is the maximum;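 also: compound exposure lasted 16 h at 37 °C; actives lower the ATP signal meaning cytotoxicity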). In short, it runs like this: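 HCT-116 p53-bla cells (4000/well) rested 5 h at 37C, then received compounds in DMSO (217-fold dilution) for 16 h at 37C, 5% CO2. After the CCF4 read, CellTiter-Glo was added; ATP luminescence was read after 30 min at room temperature.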

In test [9] the target is Cellular tumor antigen p53 (Homo sapiens) (UniProt P04637). The test can be described thus: TOX21_p53_BLA_p2_ratio: Tox21 HCT-116 p53 Agonism Beta-lactamase Assay, Ratio, Phase 2 (AID 2283592; active = hit-call score of the fitted dose curve at least 0.9, where 1 is the maximum). In short, it runs like this: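 Gain-of-signal p53 agonism was scored from the beta-lactamase FRET ratio (460/530 nm, 405 nm excitation) in HCT116 cells treated 16 h at 37C, 5% CO2, with DMSO serving as negative control and baseline.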
Cellular tumor antigen p53 (Homo sapiens), sequence (P04637 whole entry, looked up): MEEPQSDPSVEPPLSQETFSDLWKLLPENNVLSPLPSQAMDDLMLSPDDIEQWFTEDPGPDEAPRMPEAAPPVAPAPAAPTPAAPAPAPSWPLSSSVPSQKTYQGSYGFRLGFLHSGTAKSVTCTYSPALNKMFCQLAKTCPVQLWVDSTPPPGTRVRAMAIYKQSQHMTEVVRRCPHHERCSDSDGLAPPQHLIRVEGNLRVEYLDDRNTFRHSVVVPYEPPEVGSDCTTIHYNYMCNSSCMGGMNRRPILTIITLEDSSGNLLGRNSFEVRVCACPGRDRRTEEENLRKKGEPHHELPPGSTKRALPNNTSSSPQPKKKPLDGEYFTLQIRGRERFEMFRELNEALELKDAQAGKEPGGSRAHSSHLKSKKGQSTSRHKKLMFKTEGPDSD

Test [10] can be described thus: TOX21_p53_BLA_p3_viability: Viability Assessment in the Tox21 HCT-116 p53 Agonism Beta-lactamase Assay, Phase 3 (AID 2283593; active = hit-call score of the fitted dose curve at least 0.9, where 1 is the maximum;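 also: cells exposed to compound for 16 h before reading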). In a few lines: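 HCT-116 cells (4000/well) rested 5 h at 37C, then got DMSO compounds by pin tool (217-fold dilution) for 16 h at 37C, 5% CO2. After the bla read, CellTiter-Glo was added and luminescence read at 30 min, room temperature.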

Structures are written as SMILES. Results filed as inconclusive are left out. Activity calls are given as the source filed them. The calls were made as follows, unless noted: active = hit-call score of the fitted dose curve at least 0.9, where 1 is the maximum; inactive = score below 0.9.

One may read the AC50 as the concentration at which the activity in the assay is half-maximal. Regarding `N#Cc1c[nH]cc1-c1cccc2c1OC(F)(F)O2`, the AC50 is 18 µM (active) in test [1], 71.3 µM (active) in [2], 34.3 µM (active) in test [3] and 7.61 µM (active) in test [9]. The call in test [4], in test [5], in test [6], in test [7], in [8] and in test [10] was inactive.
With `CNC(=O)N(C)c1nnc(C(C)(C)C)s1`, the outcome in test [1], in [2], in [3], in test [4], in test [5] and in test [6] was inactive. Moreover, the call in test [8] and in test [9] was inactive.
`CCNC(=O)NC(=O)C(C#N)=NOC`: the compound was classed as inactive in test [1], in test [3], in [5] and in test [6]. In test [4], the AC50 is 306 nM (active).
For `CCOC(=O)C(C)OC(=O)c1cc(Oc2ccc(C(F)(F)F)cc2Cl)ccc1[N+](=O)[O-]` (stereo not drawn), the AC50 in [1] was 28.4 µM (active); in [3], 8.94 µM (active). Moreover, the result in test [2], in test [4], in [5], in test [6], in [8] and in test [9] was inactive. Also, in [10], the result was inactive.
Consider `Clc1cccc(C(Cl)(Cl)Cl)n1`, for which the result in test [1], in [2], in [4], in test [5], in test [6] and in test [8] was inactive. In test [10], the outcome was inactive. Besides, the AC50 in test [3] is 50 µM (active).
On to `CS(=O)(=O)c1ccc(C(=O)C2C(=O)CCCC2=O)c([N+](=O)[O-])c1`, for which the result in [1], in [2], in test [3], in [4], in test [5] and in [6] was inactive. In addition, the call in test [8], in test [9] and in [10] was inactive.
`COC(=O)NS(=O)(=O)c1ccc(N)cc1`: the outcome in test [1], in [2], in test [3], in test [4], in test [5] and in test [6] was inactive. Moreover, the compound was classed as inactive in [8], in test [9] and in test [10].
Consider `COc1cc(Cl)c(OC)cc1Cl`, for which the compound was classed as inactive in test [1], in test [2], in [4], in [5], in test [6] and in test [9]. Also, the AC50 in test [3] was 2.69 µM (active).
`CCCC(=NOCC)C1=C(O)CC(CC(C)SCC)CC1=O` (stereo not drawn): the result in [1], in test [2], in [4], in test [5], in [6] and in test [9] was inactive. Further, the AC50 in [3] was 50.2 µM (active).
For `CC(C)Nc1nc(Cl)nc(NC(C)C)n1`, the outcome in [1], in test [2], in test [4], in [5], in test [6] and in test [9] was inactive. Further, the AC50 in test [3] was 8.13 µM (active).
For `CCCN(CC)CC1COC2(CCC(C(C)(C)C)CC2)O1` (stereo not drawn), in test [1], the AC50 is 0.319 µM (active). The compound was called inactive in [2], in test [3], in test [4], in [5], in test [6] and in test [8]. Further, the result in [9] and in [10] was inactive.
Regarding `COc1ccc(-c2ccccc2)cc1NNC(=O)OC(C)C`, the outcome in [1], in test [2], in [3], in test [4], in test [5] and in [6] was inactive. For the same compound, the compound was called inactive in test [8], in test [9] and in test [10].
As to `N#CN=C1SCCN1Cc1ccc(Cl)nc1`, the compound was classed as inactive in test [1], in test [2], in test [3], in test [4], in test [5] and in test [6]. The outcome in test [10] was inactive.
`CC(C)=CC1C(C(=O)OCc2coc(Cc3ccccc3)c2)C1(C)C` (stereo not drawn): the compound was called inactive in [1], in test [4], in [5] and in [6]. Further, the AC50 in [3] is 39.4 µM (active).
Turning to `O=C(O)c1c(Cl)ccc2cc(Cl)cnc12`, the call in test [1], in [3], in test [4], in test [5] and in test [6] was inactive.
For the compound `COc1cc(OC)nc(NC(=O)NS(=O)(=O)c2ncccc2OCC(F)(F)F)n1`, the call in test [1], in test [2], in test [3], in test [4], in test [5] and in [6] was inactive. Further, the result in test [8] and in [10] was inactive.
With `CCOc1nc(C(Cl)(Cl)Cl)ns1`, the AC50 was 1.06 µM (active) in [1], 1.01 µM (active) in test [2] and 830 nM (active) in test [5]. The call in test [3], in test [4], in test [6], in test [9] and in test [10] was inactive.
As for `CC(C)Oc1cccc(NC(=O)c2ccccc2C(F)(F)F)c1`, the outcome in [1], in [2], in test [4], in [5], in [6] and in [8] was inactive. The outcome in test [9] and in test [10] was inactive. Moreover, the AC50 in [3] is 29.4 µM (active).
Take `O=c1n(Cl)c(=O)n(Cl)c(=O)n1Cl`: the outcome in [1], in test [2], in [3], in test [4], in test [5] and in test [6] was inactive. Further, the compound was classed as inactive in test [8], in test [9] and in test [10].
